From PubChem BioAssay (NCATS) come the findings set out here.

“And” between values parts separate entries of the source, which are not always exact repeats. Identical values can stand only once. Results filed as inconclusive are left out. Where a structure was tested more than once in an assay, its records may differ in their call. A number with no mark means an inactive call. The source made the active and inactive calls. The call rests on the fitted dose curve; in most records, active means well fitted activation curve with a large enough effect; inconclusive means small, poorly fitted or top-dose-only effect; inactive means no such curve, though single readings can be large or run the other way.
Potency means the concentration at half of the fitted maximal effect.

Sequence of Cellular tumor antigen p53 (Homo sapiens) (P04637 whole entry, looked up): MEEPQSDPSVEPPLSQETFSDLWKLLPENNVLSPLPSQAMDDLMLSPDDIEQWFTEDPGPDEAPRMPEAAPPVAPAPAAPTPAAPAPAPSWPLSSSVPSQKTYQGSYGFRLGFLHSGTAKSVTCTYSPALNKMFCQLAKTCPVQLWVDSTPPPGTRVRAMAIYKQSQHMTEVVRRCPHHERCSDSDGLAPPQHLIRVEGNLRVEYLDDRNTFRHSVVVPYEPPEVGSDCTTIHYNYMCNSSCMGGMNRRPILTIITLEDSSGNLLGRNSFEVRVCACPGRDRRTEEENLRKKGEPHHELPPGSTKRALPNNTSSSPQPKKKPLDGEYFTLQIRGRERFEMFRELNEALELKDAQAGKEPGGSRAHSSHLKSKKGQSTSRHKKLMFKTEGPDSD

For this assay, the target named is Cellular tumor antigen p53 (Homo sapiens) (UniProt P04637). The assay is described as follows: Primary qHTS for small molecule compounds that upregulate eGFP-tagged delta133p53alpha (in N-terminal) cells. (AID 2060322). Further: nearly all actives have a fitted effect of over 75% in size.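 On activation: cells pre-induced with doxycycline then dosed without doxycycline; series mostly up to about 56 µM; 0% = DMSO vehicle and 100% = reference activator.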 Particulars: NCI-H358 eGFP-delta133p53alpha fluorescence, 24 h; activation: stronger effect = higher value. The text has this:
Assay Development and Screening Technology
National Center for Advancing Translational Sciences (NCATS),
National Institute of Health (NIH), Rockville, Maryland
Cellular senescence (CS) is one of the hallmarks of aging and age-related diseases. Senescent cells are characterized by an irreversible growth arrest, an increase in senescence-associated beta-galactosidase (SA-beta-gal) activity and p16INK4a expression, an activation of the DNA damage response pathways, and the emergence of a senescence-associated secretory phenotype (SASP).
Delta133p53alpha, a human/primate-specific p53 protein isoform, delays or inhibits the induction of CS and SASP in various types of human cells, including progeria-derived fibroblasts, primary normal astrocytes, and CD8+ T lymphocytes. Induction of delta133p53alpha with small molecule compounds may provide therapeutic opportunities for inhibition of senescence/SASP-associated pathologies in progeria syndromes, astrocyte-mediated neuroprotection in neurodegenerative diseases, and possibly prevention and treatment of a wider range of senescence- and aging-associated diseases.
Here we report the development and validation of a cell-based quantitative high throughput screening (qHTS) assay in 1,536-well format. This qHTS assay uses the NCI-H358 cell line with doxycycline-inducible expression of enhanced green fluorescent protein (eGFP)-tagged delta133p53alpha, which allows efficient and highly quantitative measurement of the protein levels.
PROTOCOL TABLE (as described by Inglese J, Shamu CE and Guy RK. 2007)
SEQUENCE No. (e.g., 1, 2, 3, etc.); […] (e.g., Cells, Incubation, Reagent, etc.); VALUE; DESCRIPTION.
1; Cells; 4uL; 800 doxycycline treated cells / well in doxycycline-free media, 1536-well black, clear-bottom low base Aurora microplates.
2; Compounds; 23 nL; Kalypsis pin tool (Wako) equipped with 1536-well pin heads, 5-azacytidine positive control.
3; Incubation; 24 hr; 37C, 5% CO2; 95% relative humidity.
4; Aspiration; 1x; BioTek EL406 washer dispenser (Agilent).
5; Fixing; 3.5% paraformaldehyde, BioTek EL406 washer dispenser (Agilent).
6; Washing; 1x PBS; BioTek EL406 washer dispenser (Agilent).
7; Nuclei staining; 1:1000 dilution of Hoechst 33342 (Thermofisher), BioTek EL406 washer dispenser (Agilent).
8; Incubation; 20 min; in the dark at room temperature.
9; Washing; 2x, 1x PBS (ThermoFisher), BioTek EL406 washer dispenser (Agilent).
10; Reagent; 10 uL; 1x PBS per well, sealed with clear adhesive tape.
NOTES (numbers refer to sequence numbers above).
1. NCI-H358 cells expressing eGFP-tagged delta133p53alpha were grown in T75 culture flasks and treated with doxycycline for 24h, at 10 ng/ml for eGFP-D133p53a cells (N-terminal cell) and 100 ng/ml for D133p53a-eGFP cells (C-terminal cells). Cells were trypsinized, counted using a Counted 3 Automated Cell Counter (Thermo Fisher), and diluted to a concentration of 200,000 cells/ml. A Multidrop Combi Reagent Dispenser (ThermoFisher) was used to dispense 800 cells/well in […] of doxycycline-free media, into 1536-well black/clear bottom low base plates (AuroraMicroplates).
2. After plating cells, 23 nl of compound library, DMSO vehicle control or positive control (5-azacytidine) were transferred by Pin Tool (Wako). The plate map layout was the same for each plate: (column 1) non-doxycycline treated cells + DMSO vehicle control; (column 2) doxycycline treated cells + DMSO vehicle control baseline; (column 3) doxycycline treated cells + positive control 57.5 uM final concentration 5-azacytidine; (column 4) doxycycline treated cells + serial dilution of 5-azacytidine, 16-point 1:2 titration spanning 1.8 nM to […] final concentration; (columns 5-48) doxycycline treated cells + titration of library compounds.
3. Cells were incubated at 37 °C, 5 % CO2, 95% RH with breathable metal lid for 24h.
4-10. […] After two washes, 10 ul of 1X PBS (Thermo Fisher) was dispensed to each well. Clear adhesive plate seals (VWR) were applied and plates stored at 4 °C.
11. […]
Turning to `Cc1cccc(C#Cc2cc(F)cc(C#N)c2)n1`, the activation was -6.68%.

For `Nc1nc(N)c(-c2ccccc2)s1`, the activation was -14.1%.

For `CN1C2CCC1CC(OC(c1ccccc1)c1ccccc1)C2` (stereo not given), the activation is -19.6%.

With `CCS(=O)(=O)c1ccc(OC)c(C(=O)OC)c1`, the activation is 19.8%.

As to `C=C1CCN([C@H](C)[C@](O)(Cn2cncn2)c2ccc(F)cc2F)CC1`, the activation was -19.1%.

Regarding `CC(CCO)CCC1C2(C)CCCC(C)(C)C2CC[C@@]1(C)O` (stereo not given in full), the activation was 18.3%.

For `CN1CCN(c2nc(-c3ccc(C(=O)NC4(C(=O)NCC#N)CCCCC4)cc3)cs2)CC1`, the activation was -19.1%.

`C=C1C[C@@]2(O)O[C@@]3(C[C@H]2C(C)C)[C@H](C)CC[C@H]13`: the activation is 18.1%.

As to `CCCCOC(=O)c1ccc(N)cc1`, the activation was 19.8%.

As for `OC[C@@H](O)[C@@H](O)[C@H](O)[C@@H](O)CO`, the activation is 6.34%.

For the compound `C/C(=C(\CCOP(=O)(O)O)SC(=O)c1ccccc1)N(C=O)Cc1cnc(C)nc1N`, the activation was -11.7%.

In the case of `CC(CC(C)O[C@@H]1O[C@H](CO)[C@@H](O)[C@H](O)[C@H]1O)OC(=O)/C=C/c1ccc(O)cc1` (stereo not given in full), the activation is 3.82%.

As to `C/C(=C1\CCOC(=O)S1)N(C=O)Cc1cnc(C)nc1N`, the activation was -5.86%.

Consider `N[C@@H](CCC(=O)N[C@H](CSN=O)C(=O)NCC(=O)O)C(=O)O`, for which the activation was -28.5%.

As to `CCCC(N[C@@H](C)C(=O)N1[C@H](C(=O)O)C[C@@H]2CCCC[C@@H]21)C(=O)OCC` (stereo not given in full), the activation was 2.39%.

As for `Cc1c(C(=O)NCCO)[n+](=O)c2ccccc2n1[O-]`, the activation was -11.7%.

For `C=C1CC[C@]2(C(=O)O[C@@H]3O[C@H](CO)[C@@H](O)[C@H](O)[C@H]3O)CC[C@]3(C)C(=CCC4[C@@]5(C)C[C@H](O)[C@@H](O[C@@H]6O[C@H](C(=O)O)[C@@H](O)[C@H](O)[C@H]6O)[C@](C)(C=O)C5CC[C@]43C)C2C1` (stereo not given in full), the activation is -11.6%.

Regarding `CCCCC(CC)COC(=O)C(C#N)=C(c1ccccc1)c1ccccc1` (stereo not given), the activation was -10.7% and -6.01%.

Consider `C[C@](Cc1ccc(O)c(O)c1)(NN)C(=O)O`, for which the activation is -15.4%.

Consider `COc1ccc([C@@]2(O)c3c(ccc(CC=C(C)C)c3O)NC(=O)[C@@H]2OC)cc1`, for which the activation was -19.1%.

`Cc1cccc(C(=O)NCN2CCN(c3ccccc3C#N)CC2)c1`: the activation was -16.7%.

For the compound `O=[N+]([O-])c1ccc(CNc2nc(NCc3cccc(C(F)(F)F)c3)nc3nc[nH]c23)cc1`, the activation was -48.1% and 15.7%.

Turning to `CCc1nn(CCO)c(CC)c1Oc1cc(C#N)cc(C#N)c1`, the activation was 11.9%.

As for `CC(=O)N1c2ccccc2C2(O)CC3C(=O)NC(CC(C)C)C(=O)N3C12` (stereo not given), the activation is -32.8%.

On to `C=CCCN1CCC2(CC1)CN(C(=O)c1c(F)cccc1F)c1ccc(Cl)cc12`, for which the activation is 8.11%.

Regarding `COC(=O)C1=CO[C@@H](O[C@@H]2O[C@H](CO)[C@@H](O)[C@H](O)[C@H]2O)[C@@H]2C(COC(C)=O)=C[C@H](O)[C@H]12`, the activation is -14.5%.

As for `CC(C)Nc1cc(-c2c[nH]c(C(=O)N[C@H](CO)c3cccc(Cl)c3)c2)c(Cl)cn1`, the Potency is 4.26 µM (active).

With `Cn1c(=O)c2[nH]c(Br)nc2n(C)c1=O`, the activation was -3.95%.

As to `CCCC(C(=O)OCCN(CC)CC)(c1ccccc1)c1ccccc1`, the Potency was 34.7 µM (active) and the activation was -51.2%.

In the case of `CC(C)c1cc2c(N3CCN(C4=NCC(C)(C)S4)CC3)ncnc2s1`, the activation was 3.67%.

On to `Nc1ccc(S(=O)(=O)Nc2ccccn2)cc1`, for which the activation was -36.8% and 13.3%.

Take `O=C(NOCC1CC1)c1ccc(F)c(F)c1Nc1ccc(I)cc1Cl`: the activation was 13% and 35.6% and 22.3%.

With `C=CCCCCCCCCC(=O)O`, the activation is -20.9%.

`CCCCOC(=O)CC(CC(=O)OCCCC)(OC(C)=O)C(=O)OCCCC`: the activation was -31.1%.

Consider `O=C(O)Cc1cccc(-c2cc(CCCCCCc3ccc(O[C@H]4O[C@H](CO)[C@@H](O)[C@H](O)[C@@H]4O)c(-c4cccc(CC(=O)O)c4)c3)ccc2O[C@H]2O[C@H](CO)[C@@H](O)[C@H](O)[C@@H]2O)c1`, for which the activation was 4.33%.

With `C/C=C(\C)C(=O)O[C@H]1[C@H](O)[C@]2(COC(C)=O)[C@H](O)C[C@]3(C)C(=CCC4[C@@]5(C)CC[C@H](O[C@@H]6O[C@H](C(=O)O)[C@@H](O[C@@H]7O[C@H](CO)[C@@H](O)[C@H](O)[C@H]7O)[C@H](O)[C@H]6O[C@@H]6O[C@H](CO)[C@@H](O)[C@H](O)[C@H]6O)[C@](C)(CO)C5CC[C@]43C)[C@@H]2CC1(C)C` (stereo not given in full), the activation is -8.4%.

For `CC1=CC(=O)CC2C1(O)CCC(C)C21CC(c2ccoc2)OC1=O` (stereo not given), the activation is 6.87%.

For `CC(C)N(CCCNC(=O)Nc1ccc(C(C)(C)C)cc1)C[C@H]1O[C@@H](n2cc(Br)c3c(N)ncnc32)[C@H](O)[C@H]1O`, the activation was -20.1%.

Consider `CCn1nnnc1NCc1ccc(C(C)C)cc1`, for which the activation was 3%.
